The record followed here is PubChem BioAssay (NCATS).

Results filed as inconclusive are left out. Active and inactive are the calls of the source. Calls come from the whole dose curve; as a rule, active = well fitted cell-killing curve with a large enough effect; inconclusive = small, poorly fitted or top-dose-only effect, or effect the other way; inactive = no such curve, though single readings can be large or run the other way.
Potency is the fitted concentration of half-maximal effect.

The assay in a line: Viability qHTS for spleen associated tyrosine kinase inhibitor (SYKi) drug resistant MV4-11 cells (AID 1963824). Note: nearly all actives have a fitted effect of over 35% in size. The conditions noted are these: SYKi-resistant MV4-11 viability, CellTiter-Glo, 72 h; series mostly up to 45 µM; viability, % of control: at the top concentration. The source says:
Department of Medicine, Hematology/Oncology
University Hospital Frankfurt, Germany.
Trials have shown promising clinical activity of the selective SYK inhibitor entospletinib in patients with high expressing HOXA9/MEIS1 acute leukemias. As the development of resistance mechanisms is a common problem in the use of targeted drugs, we performed a chemical library screen to identify drug sensitivities in SYK inhibitor resistant AML cells. […] Glucocorticoids are potent immunosuppressants which work in part by inhibiting the transcription of cytokine genes.
Described herein is a viability screen to look for activity in the SYK inhibitor drug resistant cell line against four NCATS compound libraries (MIPE 5.0, NPC, NPACT, and Kinase) totaling 11372 compounds. Active hits were reacquired for confirmation and further secondary assay testing.
SEQUENCE No. (e.g., 1, 2, 3, etc.); […] (e.g., Cells, Incubation, Reagent, etc.); VALUE; DESCRIPTION.
1; Media; 2uL; white, solid-bottom Corning assay plate.
2; Compounds; 23nL; Echo acoustic dispenser.
3; Cell; 5uL; 500 cells per well.
4: Incubation; 72hr; 37 C, 5% CO2, 95% humidity.
5; Reagent; 3uL; CellTiter-Glo reagent (Promega).
6; Incubation; 10min; room temperature.
7; Detection; Luminescence; ViewLux plate reader (PerkinElmer).
NOTES (numbers refer to Sequence numbers above
1. Quantitative high-throughput screening (qHTS) of small molecule compounds was conducted on drug resistant SYKi MV4-11 cell line.
2. Twenty-three nanoliter of small molecule compounds were added to each assay plates using the Echo acoustic dispenser (Beckman Coulter).
3. Cells were seeded into the assay plates at a final density of 500 cells in 5uL of media per well using the Multidrop Combi dispenser.
4. Plates were covered with stainless steel gasketed lids and incubated for 72 hours at standard cell culture conditions.
5. Viability was assessed by adding 3uL of CellTiter-Glo detection reagent (Promega).
6. Plates were covered with gasket lids and incubated for 10 minutes at room temperature.
7. Luminescence was measured on a ViewLux plate reader (PerkinElmer).
In general terms: Quantitative high-throughput screening tests each substance at several concentrations.
Regarding `COC(=O)[C@]12CCC(C)(C)C[C@H]1[C@H]1C(=O)C=C3[C@@]4(C)C=C(C#N)C(=O)C(C)(C)[C@@H]4CC[C@@]3(C)[C@]1(C)CC2`, the Potency is 2630 nM (active).

For the compound `CC1(C)CC[C@]2(NC(=O)C(C)(F)F)CC[C@]3(C)[C@H](C(=O)C=C4[C@@]5(C)C=C(C#N)C(=O)C(C)(C)[C@@H]5CC[C@]43C)[C@@H]2C1`, the Potency is 2630 nM (active).

Take `Nc1ccn(CC(CO)OCP(=O)(O)O)c(=O)n1` (stereo not drawn): the “viability, % of control” value was 99.1% (inactive).
